The panel holds about 83,000 compounds, 20% with a hit somewhere; the sample as a whole holds those more often.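 A percent growth of 40 corresponds to 60% growth inhibition; 0 means no net growth; -100 means all cells died. Active threshold: below 10.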 Values without a mark were called inactive. Activity calls are given as the source filed them.
Key:
Assay in all cases: NCI-60 one-dose screen, 48 h (100 = growth as untreated, 0 = no growth, -100 = all killed)
Details in all cases: 10 µM unless noted
DU-145 prostate = tested on: DU-145 prostate
K-562 leukemia = tested on: K-562 leukemia
MALME-3M melanoma = tested on: MALME-3M melanoma
MDA-MB-231 breast = tested on: MDA-MB-231 breast
RXF 393 renal = tested on: RXF 393 renal
SF-268 CNS = tested on: SF-268 CNS
SF-295 CNS = tested on: SF-295 CNS
SF-539 CNS = tested on: SF-539 CNS
UACC-257 melanoma = tested on: UACC-257 melanoma
M14 melanoma = tested on: M14 melanoma
HCT-15 colon = tested on: HCT-15 colon
SNB-75 CNS = tested on: SNB-75 CNS
SNB-19 CNS = tested on: SNB-19 CNS
U251 CNS = tested on: U251 CNS
PC-3 prostate = tested on: PC-3 prostate
SK-MEL-5 melanoma = tested on: SK-MEL-5 melanoma
UACC-62 melanoma = tested on: UACC-62 melanoma
LOX IMVI melanoma = tested on: LOX IMVI melanoma
SK-MEL-28 melanoma = tested on: SK-MEL-28 melanoma
HT29 colon = tested on: HT29 colon

Compound | growth (DU-145 prostate) | growth (K-562 leukemia) | growth (MALME-3M melanoma) | growth (MDA-MB-231 breast) | growth (RXF 393 renal) | growth (SF-268 CNS) | growth (SF-295 CNS) | growth (SF-539 CNS) | growth (UACC-257 melanoma) | growth (M14 melanoma) | growth (HCT-15 colon) | growth (SNB-75 CNS) | growth (SNB-19 CNS) | growth (U251 CNS) | growth (PC-3 prostate) | growth (SK-MEL-5 melanoma) | growth (UACC-62 melanoma) | growth (LOX IMVI melanoma) | growth (SK-MEL-28 melanoma) | growth (HT29 colon)
COc1cccc(/C=N/NC(=O)c2ccccc2N2CCCC2)c1O | 68% | 13.6% | 75.7% | 47.8% | 63.8% | 38.8% | 86.2% | 61.8% | -29.8% (active) | 48.5% | 19.4% | 67.4% | 65.8% | 46.7% | 72% | 58.4% | 42.5% | 25.4% | 72.1% | 
C/C=C(/C)n1cnc2c(Nc3ccccn3)nc(Cl)nc21 | 109% | 95.6% | 106% | 107% | 105% | 99.2% | 104% | 102% | 97.6% | 101% | 103% | 87.9% | 107% | 99.8% | 95.3% | 101% | 95.8% | 95.3% | 105% | 
COc1ccc(Cn2cc3c(c2-c2ccccc2)CCc2cnoc2-3)cc1 | -4.72% (active) | 13.7% | 70.2% | 10.4% | 24.8% | 16% | 23.2% | -12.8% (active) | 78.8% | 16.8% | 16.7% | 44.2% |  | 29.4% | 27.4% | -10% (active) | 24% | 29.6% |  | 
Oc1c(CN2CCCC2)cc(CSCc2ccccc2)c2cccnc12 | 22.6% | 11% | -2.43% (active) | 26.4% | 31.3% | 11.9% | 5.5% (active) | -26.2% (active) | -16.7% (active) | -3.2% (active) | -39.3% (active) | 24.6% | 23.9% | -1.52% (active) | 20.8% | -26.3% (active) | -19.5% (active) | 2.24% (active) |  | 
O=C(Nc1ncc(Cc2ccccc2)s1)c1ccc2c(c1)OCCCO2 | 27.5% | 9.28% (active) | 51% | 44% | -10% (active) | 60.4% | 15.2% | -9.3% (active) | 41.4% | 3.29% (active) | 21.5% | 34.3% | 37.4% | 35.4% | 27.7% | 8.06% (active) | 29% | 29.9% | 36.8% | 
COc1ccc(C(=O)/C=C/c2ccc(N3CCCCC3)cc2)cc1OC | 95.4% | 76% | 104% | 91.8% | 107% | 95.3% | 95.2% | 98.2% | 82.8% | 89.4% | 94.9% | 84.3% | 91.3% | 95.6% | 81% | 90.4% | 75.3% | 97.1% | 102% | 
COc1ccc(C(O)c2cc3c(N)c(C(=O)Nc4cccc(Cl)c4C)sc3nc2C)cc1 (configuration not stated) | 3.08% (active) | 6.61% (active) | 41.7% | 1.27% (active) | 33.7% | 13.2% | 17.4% | -4.61% (active) | 44.1% | 7.3% (active) | 10.8% | -11.4% (active) | 39% | 11.1% | 16.7% | -53.7% (active) | 24.6% | 22% | 57.7% | 
O=C(Cc1ccc(NC(=O)c2cccc(Cl)c2)cc1)NCc1ccccc1 | 86.1% | 13.9% | 61.3% | 60.8% | 65% | 61.7% | 41.3% | 36.7% | 69.1% | 18.7% |  | 29.7% | 47.5% | 33.3% | 48.8% | 7.53% (active) | 37.2% | 39.6% | 58.9% | 8.25% (active)
Cn1ccc(=O)nc1 | 8.53% (active) | 91.9% | 111% | 91.9% | 92.6% | 86.1% | 82.9% | 99.9% | 88.3% | 102% |  | 104% | 84.6% | 77.8% | 69.6% | 99.3% | 74.8% | 76.8% | 109% | 20.6%
CCCCNC(=O)Oc1ccc(/C(=C(/C)Cc2ccc(OC)cc2)c2ccc(OCCN3CCCCC3)cc2)cc1 | 92.1% | -14.1% (active) | 79.1% | 87.6% | 71.5% | 81.2% | 86.8% | 80.4% | 99.2% | 31% |  | 64.8% | 77.1% | 54.7% | 59% | 57% | 67.7% | 70.4% | 78.2% | 2.86% (active)

Reference: PubChem BioAssay (NCI)
